Data from PubChem BioAssay AID1345085 (National Center for Advancing Translational Sciences (NCATS), 2018).
Results filed as inconclusive are left out. Unmarked numbers belong to inactive results. Activity calls are given as the source filed them. Calls come from the whole dose curve; as a rule, active = well fitted cell-killing curve with a large enough effect; inconclusive = small, poorly fitted or top-dose-only effect, or effect the other way; inactive = no such curve, though single readings can be large or run the other way.
% is set by controls: 0 for no effect and ±100 for the full control effect; potency is the fitted concentration of half-maximal effect.
Note: nearly all actives have a fitted effect of over 55% in size.

The compounds below were run on PA-1 (assay: Confirmatory qHTS for gynecologic anti-cancer compounds from libraries of approved drugs and bioactive compounds). Details: gynecologic cancer cell panel viability, ATPlite luminescence, 48 h; series mostly up to 57.6 µM; activity change, negative = viability loss: at the top concentration.
In short: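 IC50 values derive from an ATPlite ATP-content luminescence assay following 48 h treatment at 37 C. Each compound ran as an 11-concentration, threefold series (57.5 uM to 0.977 nM); HEK 293T served as control line for selectivity index.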
For `COc1cc(N2CCC(N3CCN(C)CC3)CC2)ccc1Nc1ncc(Cl)c(Nc2ccccc2S(=O)(=O)C(C)C)n1`, the Potency was 3.43 µM (active).
`O=C(NCC(O)CO)c1ccncc1Nc1ccc(I)cc1F` (stereo unspecified) was tested, and the Potency was 0.0611 µM (active).
In the case of `CCCS(=O)c1ccc2nc(NC(=O)OC)[nH]c2c1` (stereo unspecified), the Potency is reported as 34.3 µM (active).
`CCN(CC)CCOc1ccc(/C(=C(\Cl)c2ccccc2)c2ccccc2)cc1` was tested, and the Potency was 28.2 µM (active).
With `CCC1C(=O)N(C)c2cnc(Nc3ccc(C(=O)NC4CCN(C)CC4)cc3OC)nc2N1C1CCCC1` (stereo unspecified) the Potency was 0.0432 µM (active).
In the case of `O=C1N(c2ccccc2)c2ccccc2C1(Cc1ccncc1)Cc1ccncc1`, the “activity change, negative = viability loss” value is reported as 29.4%.
